We go through 23 molecules from PubChem BioAssay (NCATS).

A short description of experiment [1]: qHTS for Inhibitors of the Functional Ribonucleoprotein Complex (vRNP) of Lassa (LASV) Arenavirus: LASV Primary Screen - GLuc reporter signal (AID 1347082; calls by dose curve; tested in HEK293 reporter line; note: nearly all actives have a fitted effect of over 60% in size; note: potency is the fitted concentration of half-maximal effect).
A short description of experiment [2]: qHTS for Inhibitors of the Functional Ribonucleoprotein Complex (vRNP) of Lassa (LASV) Arenavirus: Viability assay - alamar blue signal for LASV Primary Screen (AID 1347083; calls by dose curve; tested in HEK293 reporter line; note: nearly all actives have a fitted effect of over 80% in size; note: potency is the fitted concentration of half-maximal effect).
The nature of experiment [3]: qHTS for Inhibitors of the Functional Ribonucleoprotein Complex (vRNP) of Lymphocytic Choriomeningitis Arenaviruses (LCMV): Viability assay - alamar blue signal for LCMV Primary Screen (AID 1347085; calls by dose curve; tested in HEK293 reporter line; note: nearly all actives have a fitted effect of over 80% in size; note: potency is the fitted concentration of half-maximal effect).
In experiment [4] the target is Nucleoprotein (Lymphocytic choriomeningitis virus (strain Armstrong)) (UniProt P09992). Briefly: qHTS for Inhibitors of the Functional Ribonucleoprotein Complex (vRNP) of Lymphocytic Choriomeningitis Arenaviruses (LCMV): LCMV Primary Screen - GLuc reporter signal (AID 1347086; calls by dose curve; note: nearly all actives have a fitted effect of over 70% in size; note: potency is the fitted concentration of half-maximal effect).
Chain of Nucleoprotein (Lymphocytic choriomeningitis virus (strain Armstrong)) (P09992 whole entry, looked up): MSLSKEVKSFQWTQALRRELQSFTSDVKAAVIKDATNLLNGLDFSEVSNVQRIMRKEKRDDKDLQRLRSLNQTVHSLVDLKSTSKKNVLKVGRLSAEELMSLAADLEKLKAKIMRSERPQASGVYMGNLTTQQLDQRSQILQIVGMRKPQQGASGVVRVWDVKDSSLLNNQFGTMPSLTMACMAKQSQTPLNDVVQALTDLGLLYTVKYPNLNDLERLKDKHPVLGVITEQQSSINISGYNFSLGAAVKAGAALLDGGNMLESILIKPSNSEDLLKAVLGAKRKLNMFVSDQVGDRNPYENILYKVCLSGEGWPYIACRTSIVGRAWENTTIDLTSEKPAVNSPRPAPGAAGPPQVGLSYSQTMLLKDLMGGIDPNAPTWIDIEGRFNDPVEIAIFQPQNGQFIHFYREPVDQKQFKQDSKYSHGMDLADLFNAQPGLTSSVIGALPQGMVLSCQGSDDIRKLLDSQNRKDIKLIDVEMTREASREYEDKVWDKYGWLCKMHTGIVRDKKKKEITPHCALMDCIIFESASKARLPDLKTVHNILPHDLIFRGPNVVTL
A short description of experiment [5]: qHTS of pediatric cancer cell lines to identify multiple opportunities for drug repurposing: Primary screen for TC32 cells (AID 1347089). Note: nearly all actives have a fitted effect of over 60% in size. In a few lines: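 qHTS, TC32, 48 h drug treatment, CellTiter-Glo luminescence as a proxy for metabolically active cells; primary top concentration 46 µM (MIPE 11-pt, NPC 8-pt); confirmatory 11-pt.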
The nature of experiment [6]: qHTS of pediatric cancer cell lines to identify multiple opportunities for drug repurposing: Primary screen for DAOY cells (AID 1347090). Note: nearly all actives have a fitted effect of over 55% in size. Note: potency is the fitted concentration of half-maximal effect. In a few lines:
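Viability measured as metabolically active cells via CellTiter-Glo luminescence following 48 hours of compound exposure, 11-point dilutions in confirmatory testing. 500-1,000 cells/well plated 5 hours before dosing; controls were DMSO and 2.3 µM bortezomib.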

Inconclusive results are not listed. Active and inactive are the calls of the source. Unless noted, calls come from the whole dose curve; as a rule, active = well fitted cell-killing curve with a large enough effect; inconclusive = small, poorly fitted or top-dose-only effect; inactive = flat fitted curve, though single readings scatter.

In the case of `O=[N+]([O-])c1c(Cl)c(Cl)cc(Cl)c1Cl`, the Potency result in experiment [1], in experiment [2], in experiment [3], in experiment [4], in experiment [5] and in experiment [6] was “inactive” in each case.
Regarding `C[C@]12CC[C@H](O)CC1=CC[C@H]1[C@H]3CCC(=O)[C@@]3(C)CC[C@@H]12`, the Potency result in experiment [1], in experiment [2], in experiment [3], in experiment [4] and in experiment [5] was “inactive” each time. Besides, in experiment [6], the Potency is 23.5 µM (active).
For the molecule `CC(O)=C(C#N)C(=O)Nc1cc(Br)ccc1Br`, the Potency entry in experiment [1], in experiment [2], in experiment [3], in experiment [4], in experiment [5] and in experiment [6] was “inactive” in each case.
Take `CC(=O)OCC1=C(C(=O)O)N2C(=O)[C@@H](N)[C@@H]2SC1`: the Potency entry in experiment [1], in experiment [2], in experiment [3], in experiment [4], in experiment [5] and in experiment [6] was “inactive” throughout.
`C#C[C@]1(O)C=C[C@@H]2[C@@H]3CCC4=CC(=O)CC[C@@H]4[C@H]3CC[C@@]21CC`: the Potency result in experiment [1], in experiment [2], in experiment [3], in experiment [4], in experiment [5] and in experiment [6] was “inactive” throughout.
In the case of `C=C1C[C@H]2[C@H]3CCC(=O)[C@@]3(C)CC[C@@H]2[C@@]2(C)C=CC(=O)C=C12`, the Potency result in experiment [1], in experiment [2], in experiment [3], in experiment [4], in experiment [5] and in experiment [6] was “inactive” throughout.
For `C[C@]12CC[C@@H]3[C@@H](CCC4=CC(=O)CC[C@@H]43)[C@@H]1CC[C@@H]2OC(=O)CCc1ccccc1`, the Potency entry in experiment [1], in experiment [2], in experiment [3], in experiment [4], in experiment [5] and in experiment [6] was “inactive” in each case.
For the molecule `CC[N+]1(CCOC(=O)C(O)(c2ccccc2)c2ccccc2)CCCCC1`, the Potency result in experiment [1], in experiment [2], in experiment [3], in experiment [4], in experiment [5] and in experiment [6] was “inactive” throughout.
For the molecule `O=C1C(I)=CC(=C(c2cc(I)c(O)c(I)c2)c2ccccc2C(=O)O)C=C1I`, the Potency result in experiment [1], in experiment [2], in experiment [3], in experiment [4], in experiment [5] and in experiment [6] was “inactive” throughout.
Consider `O=S(=O)(c1ccc(Cl)cc1)c1ccc(Cl)cc1`, for which the Potency entry in experiment [1], in experiment [2], in experiment [3], in experiment [4], in experiment [5] and in experiment [6] was “inactive” in each case.
For `C[C@]12Cc3cn[nH]c3C[C@@H]1CC[C@@H]1[C@H]2CC[C@@]2(C)[C@H]1CC[C@]2(C)O`, the Potency entry in experiment [1], in experiment [2], in experiment [3], in experiment [4], in experiment [5] and in experiment [6] was “inactive” each time.
As to `COC(C)(C)CCCC(C)C/C=C/C(C)=C/C(=O)OC(C)C` (stereo not drawn), the Potency entry in experiment [1], in experiment [2], in experiment [3], in experiment [4], in experiment [5] and in experiment [6] was “inactive” in each case.
As to `O=C(O)CCCOc1ccc(Cl)cc1Cl`, the Potency result in experiment [1], in experiment [2], in experiment [3], in experiment [4], in experiment [5] and in experiment [6] was “inactive” in each case.
With `Cc1nc(-c2ccc(-c3ccc(C(=O)N4CCc5cc6c(cc54)C4(CCN(C)CC4)CO6)cc3)c(C)c2)no1`, the Potency entry in experiment [1], in experiment [2], in experiment [3], in experiment [4], in experiment [5] and in experiment [6] was “inactive” in each case.
In the case of `O=C(O)C(Cl)Cl`, the Potency result in experiment [1], in experiment [2], in experiment [3], in experiment [4], in experiment [5] and in experiment [6] was “inactive” each time.
Take `O=C(NCC1CCOCC1)c1cnc(Nc2ccc(Cl)cc2Cl)nc1C(F)(F)F`: the Potency entry in experiment [1], in experiment [2], in experiment [3], in experiment [4] and in experiment [5] was “inactive” each time. Moreover, the Potency in experiment [6] was 18.7 µM (active).
On to `C=CC(=O)NCNC(=O)C=C`, for which the Potency result in experiment [1], in experiment [2], in experiment [3], in experiment [4], in experiment [5] and in experiment [6] was “inactive” in each case.
In the case of `NC1=NC(=O)N2CC12` (stereo not drawn), the Potency result in experiment [1], in experiment [2], in experiment [3], in experiment [4], in experiment [5] and in experiment [6] was “inactive” throughout.
For `c1ccc2c(CN3CCNCC3)cccc2c1`, the Potency result in experiment [1], in experiment [2], in experiment [3], in experiment [4], in experiment [5] and in experiment [6] was “inactive” in each case.
For the molecule `CCC(=O)O[C@@H]1C=C2CCC3C(CCC4(C)C3CC[C@@H]4OC(=O)CC)C2CC1` (stereo partly drawn), the Potency result in experiment [1], in experiment [2], in experiment [3], in experiment [4], in experiment [5] and in experiment [6] was “inactive” each time.
As for `CN[C@@H](C)[C@H](O)c1ccccc1`, the Potency entry in experiment [1], in experiment [2], in experiment [3], in experiment [4], in experiment [5] and in experiment [6] was “inactive” throughout.
With `C[C@]12CC[C@H]3[C@@H](CCC4=CC(=O)CC[C@@]43C)[C@H]1CC[C@H]2O`, the Potency result in experiment [1], in experiment [2], in experiment [3], in experiment [4], in experiment [5] and in experiment [6] was “inactive” each time.
As to `CC(C)N[C@@H]1CCn2c(=O)[nH]c3cccc(c32)[C@@H]1O`, the Potency in experiment [1] is 8.63 µM (active); in experiment [2], 19.3 µM (active); in experiment [3], 4.85 µM (active); in experiment [4] it was 2.73 µM (active); in experiment [6], 1.18 µM (active). Further, in experiment [5], the Potency result was “inactive”.
